Experimental data: PubChem BioAssay (NCI)
The panel holds about 79,000 compounds, 15% with a hit somewhere; the sample as a whole holds those more often. The source made the active and inactive calls. No stated cut-off is given here; in the data, active means growth inhibition above about 70%; inactive means the rest.

Experiments:
[1] = NCI Yeast Anticancer Drug Screen. Data for the rad52 strain (AID 147);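 further: 0% = growth of vehicle-treated control cultures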; conditions: S. cerevisiae rad52 mutant growth inhibition, stronger effect = higher value
Method in brief: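 Yeast strain carrying a DNA damage repair alteration was exposed to test compounds. Growth inhibition was measured relative to vehicle-treated controls.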

[2] = NCI Yeast Anticancer Drug Screen. Data for the wt1 strain (AID 149);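 further: 0% = growth of vehicle-treated wt1 cultures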; conditions: S. cerevisiae wt1 strain (SPY 50644) growth inhibition, stronger effect = higher value
Method in brief: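 Vehicle-normalised growth inhibition; strain wt1; compound exposure.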

[3] = NCI Yeast Anticancer Drug Screen. Data for the rad50EPP+ strain (AID 151);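 further: 0% = growth of vehicle-treated control cultures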; conditions: S. cerevisiae rad50 mutant strain, stronger effect = higher value
Method in brief: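 Yeast strain carrying rad50 alteration (rad50EPP+) exposed to compounds; growth inhibition measured relative to vehicle-treated controls.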

[4] = NCI Yeast Anticancer Drug Screen. Data for the rad50 strain (AID 155);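 further: 0% = growth of vehicle-only cultures of the same strain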; conditions: S. cerevisiae rad50 strain growth inhibition, stronger effect = higher value
Method in brief: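 A DNA repair-deficient yeast mutant serves as the test organism; compound-induced growth inhibition is calculated against vehicle-treated cells.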

[5] = NCI Yeast Anticancer Drug Screen. Data for the mec2-1 strain (AID 157); conditions: S. cerevisiae mec2-1 strain, stronger effect = higher value
Method in brief: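 mec2-1 yeast strain, carrying an alteration in DNA damage repair or cell cycle control, was exposed to compounds; growth inhibition was measured relative to vehicle-treated controls.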

[6] = NCI Yeast Anticancer Drug Screen. Data for the sgs1 mgt1 strain (AID 161);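 further: 0% = growth of cultures given vehicle only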; conditions: S. cerevisiae sgs1 mgt1 strain, stronger effect = higher value
Method in brief: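 Growth of a repair-deficient yeast mutant was monitored after compound treatment and expressed as inhibition relative to vehicle-treated cultures.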

[7] = NCI Yeast Anticancer Drug Screen. Data for the CLN2oe strain (AID 163);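 further: 0% = growth of vehicle-only control cultures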; conditions: S. cerevisiae CLN2oe strain, stronger effect = higher value
Method in brief: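 Yeast cells carrying a defined cell-cycle control alteration were exposed to test compounds. Growth inhibition was scored against vehicle-treated control cultures.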

[8] = NCI Yeast Anticancer Drug Screen. Data for the cln2 rad14 strain (AID 165);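 further: 0% = growth equal to vehicle treated cultures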; conditions: S. cerevisiae cln2 rad14 strain, stronger effect = higher value
Method in brief: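 Yeast carrying cln2 and rad14 alterations (cell cycle control and DNA damage repair) were exposed to compounds. Growth inhibition was measured against vehicle-treated controls.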

[9] = NCI Yeast Anticancer Drug Screen. Data for the bub3 strain (AID 167); conditions: S. cerevisiae bub3 mutant strain, stronger effect = higher value
Method in brief: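 Inhibition values come from growth of compound-treated mutant yeast normalised to vehicle-treated controls.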

[10] = NCI Yeast Anticancer Drug Screen. Data for the wt2 strain (AID 169);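 further: 0% = growth of vehicle-treated yeast cultures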; conditions: S. cerevisiae wt2 strain growth inhibition, stronger effect = higher value
Method in brief: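 Yeast cells were exposed to test compounds, and growth inhibition was measured relative to vehicle-treated controls.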

[11] = NCI Yeast Anticancer Drug Screen. Data for the mlh1 strain (AID 171);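 further: 0% = growth of vehicle-treated control cultures of the same strain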; conditions: S. cerevisiae mlh1 strain growth inhibition, stronger effect = higher value
Method in brief: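 Yeast carrying a defined genetic alteration in DNA damage repair or cell cycle control were exposed to test compounds. Growth inhibition was measured relative to vehicle-treated controls.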

[12] = NCI Yeast Anticancer Drug Screen. Data for the sgs1 strain (AID 173);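 further: 0% = growth of vehicle-only control cultures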; conditions: S. cerevisiae sgs1 mutant, stronger effect = higher value
Method in brief: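 Yeast mutant strains carrying defined defects in DNA damage repair or cell cycle control were exposed to test compounds. Growth inhibition was scored against vehicle-treated controls.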

[13] = NCI Yeast Anticancer Drug Screen. Data for the mlh1 rad18 strain (AID 175); conditions: S. cerevisiae mlh1 rad18 strain growth inhibition, stronger effect = higher value
Method in brief: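 Growth inhibition of the yeast strain was measured after compound exposure and expressed relative to vehicle-treated controls. The strain carries defined defects in DNA damage repair.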

[14] = NCI Yeast Anticancer Drug Screen. Data for the rad18 strain (AID 177); conditions: S. cerevisiae rad18 mutant growth inhibition, stronger effect = higher value
Method in brief: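 Yeast carrying a defined DNA damage repair alteration were exposed to compounds. Growth inhibition was expressed relative to vehicle-treated controls.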

[15] = NCI Yeast Anticancer Drug Screen. Data for the rad14 strain (AID 159);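 further: 0% = growth of vehicle-treated control cultures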; conditions: S. cerevisiae rad14 strain growth inhibition, stronger effect = higher value
Method in brief: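 Vehicle-treated cultures served as the baseline for growth inhibition of a DNA repair-mutant yeast strain exposed to each compound.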

[16] = at 5.0 µM (retest, dose inferred, filed as 0.5)
[17] = at 50.0 µM (retest, dose inferred, filed as 5.0)

Measured: growth inhibition

CCc1[nH]nc(C(N)=O)c1N=NN(C)C
active: [1]; at 33.0 µM 97% | [1]; at 100.0 µM 97% | [3]; at 100.0 µM 95% | [4]; at 33.0 µM 90% | [4]; [17] 85% | [4]; at 50.0 µM 90.1% | [4]; at 100.0 µM 97% | [5]; at 100.0 µM 94% | [12]; at 100.0 µM 88% | [13]; at 50.0 µM 70.7% | [14]; at 33.0 µM 85% | [14]; at 100.0 µM 96%
inactive: [1]; at 1.2 µM 3% | [1]; at 3.7 µM 20% | [1]; at 11.0 µM 66% | [2]; at 1.2 µM -6% | [2]; at 3.7 µM -4% | [2]; at 11.0 µM -7% | [2]; at 33.0 µM -5% | [2]; at 100.0 µM 1% | [3]; at 1.2 µM 0% | [3]; at 3.7 µM 12% | [3]; at 11.0 µM 27% | [3]; at 33.0 µM 69% | [4]; at 1.2 µM -4% | [4]; at 3.7 µM 5% | [4]; [16] -118% | [4]; at 11.0 µM 49% | [5]; at 1.2 µM 3% | [5]; at 3.7 µM -1% | [5]; [16] -46% | [5]; at 11.0 µM 7% | [5]; at 33.0 µM 25% | [5]; [17] 11% | [5]; at 50.0 µM 17.7% | [6]; [16] -57% | [6]; [17] 14% | [6]; at 50.0 µM 12.8% | [7]; at 1.2 µM -2% | [7]; at 3.7 µM -3% | [7]; at 11.0 µM 0% | [7]; at 33.0 µM 1% | [7]; at 100.0 µM 18% | [8]; [16] -53% | [8]; [17] -35% | [8]; at 50.0 µM 21.1% | [9]; at 1.2 µM -9% | [9]; at 3.7 µM -5% | [9]; [16] -66% | [9]; at 11.0 µM -3% | [9]; at 33.0 µM -6% | [9]; [17] -84% | [9]; at 50.0 µM -15.4% | [9]; at 100.0 µM 14% | [10]; at 1.2 µM -1% | [10]; at 3.7 µM 0% | [10]; at 11.0 µM -1% | [10]; at 33.0 µM 0% | [10]; at 100.0 µM 11% | [11]; at 1.2 µM 4% | [11]; at 3.7 µM -4% | [11]; at 11.0 µM -2% | [11]; at 33.0 µM 6% | [11]; at 100.0 µM 21% | [12]; at 1.2 µM 0% | [12]; at 3.7 µM -5% | [12]; at 11.0 µM 15% | [12]; at 33.0 µM 53% | [13]; [16] -126% | [13]; [17] 1% | [14]; at 1.2 µM 1% | [14]; at 3.7 µM 6% | [14]; at 11.0 µM 28%

CCCCCCCCCCCCCCCCCCNC(=S)/N=C\C1=C(O)c2ccccc2C1=O
active: [4]; [17] 86% | [6]; at 50.0 µM 71% | [9]; [17] 84%
inactive: [1]; at 1.2 µM 17% | [1]; at 3.7 µM 4% | [1]; at 11.0 µM 12% | [1]; at 33.0 µM 17% | [1]; at 100.0 µM 19% | [2]; at 1.2 µM -44% | [2]; at 3.7 µM -2% | [2]; at 11.0 µM -5% | [2]; at 33.0 µM -5% | [2]; at 100.0 µM -3% | [3]; at 1.2 µM -6% | [3]; at 3.7 µM 7% | [3]; at 11.0 µM 26% | [3]; at 33.0 µM 42% | [3]; at 100.0 µM 60% | [4]; at 1.2 µM -1% | [4]; at 3.7 µM 0% | [4]; [16] 5% | [4]; at 11.0 µM 0% | [4]; at 33.0 µM 4% | [4]; at 50.0 µM 60% | [4]; at 100.0 µM 9% | [5]; at 1.2 µM -3% | [5]; at 3.7 µM -1% | [5]; [16] -16% | [5]; at 11.0 µM -5% | [5]; at 33.0 µM 2% | [5]; [17] 37% | [5]; at 50.0 µM 36.7% | [5]; at 100.0 µM 2% | [15]; at 1.2 µM 0% | [15]; at 3.7 µM 3% | [15]; at 11.0 µM 7% | [15]; at 33.0 µM 10% | [15]; at 100.0 µM 11% | [6]; [16] -13% | [6]; [17] 18% | [8]; [16] 33% | [8]; [17] -10% | [8]; at 50.0 µM 25.7% | [9]; at 1.2 µM -5% | [9]; at 3.7 µM -9% | [9]; [16] -2% | [9]; at 11.0 µM -4% | [9]; at 33.0 µM -3% | [9]; at 50.0 µM 69.7% | [9]; at 100.0 µM 52% | [10]; at 1.2 µM -2% | [10]; at 3.7 µM -2% | [10]; at 11.0 µM 1% | [10]; at 33.0 µM 13% | [10]; at 100.0 µM 36% | [11]; at 1.2 µM -1% | [11]; at 3.7 µM -1% | [11]; at 11.0 µM -3% | [11]; at 33.0 µM -2% | [11]; at 100.0 µM -1% | [12]; at 1.2 µM 0% | [12]; at 3.7 µM 6% | [12]; at 11.0 µM 13% | [12]; at 33.0 µM 15% | [12]; at 100.0 µM 30% | [13]; [16] -13% | [13]; [17] 63% | [13]; at 50.0 µM 53% | [14]; at 1.2 µM 8% | [14]; at 3.7 µM 11% | [14]; at 11.0 µM 22% | [14]; at 33.0 µM 30% | [14]; at 100.0 µM 26%

CC1=CC2C(C(C)C)CC1C1C(=O)OC(=O)C21 (centres undefined)
inactive: [1]; at 1.2 µM -12% | [1]; at 3.7 µM -14% | [1]; at 11.0 µM -2% | [1]; at 33.0 µM 20% | [2]; at 1.2 µM -5% | [2]; at 3.7 µM 0% | [2]; at 11.0 µM 6% | [2]; at 33.0 µM 13% | [2]; at 100.0 µM 51% | [3]; at 1.2 µM -8% | [3]; at 3.7 µM -20% | [3]; at 11.0 µM 10% | [3]; at 33.0 µM 33% | [3]; at 100.0 µM 49% | [4]; at 1.2 µM -13% | [4]; at 3.7 µM -16% | [4]; [16] -127% | [4]; at 11.0 µM -12% | [4]; at 33.0 µM 24% | [5]; at 1.2 µM -1% | [5]; at 3.7 µM 0% | [5]; [16] -42% | [5]; at 11.0 µM -2% | [5]; at 33.0 µM 2% | [5]; at 100.0 µM 37% | [15]; at 1.2 µM -2% | [15]; at 3.7 µM 4% | [15]; at 11.0 µM 13% | [15]; at 33.0 µM 24% | [6]; [16] -60% | [6]; [17] 25% | [6]; at 50.0 µM 13.6% | [8]; [16] -53% | [8]; [17] 47% | [8]; at 50.0 µM 13.4% | [9]; at 1.2 µM -6% | [9]; at 3.7 µM -6% | [9]; [16] -71% | [9]; at 11.0 µM -9% | [9]; at 33.0 µM -6% | [9]; [17] 66% | [9]; at 100.0 µM 50% | [10]; at 1.2 µM -8% | [10]; at 3.7 µM -2% | [10]; at 11.0 µM 11% | [10]; at 33.0 µM 36% | [11]; at 1.2 µM -16% | [11]; at 3.7 µM -7% | [11]; at 11.0 µM -6% | [11]; at 33.0 µM 10% | [11]; at 100.0 µM 56% | [12]; at 1.2 µM -14% | [12]; at 3.7 µM -10% | [12]; at 11.0 µM 7% | [12]; at 33.0 µM 27% | [13]; [16] -140% | [14]; at 1.2 µM -9% | [14]; at 3.7 µM -6% | [14]; at 11.0 µM -6% | [14]; at 33.0 µM 3% | [14]; at 100.0 µM 69%
active: [1]; at 100.0 µM 71% | [4]; [17] 83% | [4]; at 50.0 µM 86.7% | [4]; at 100.0 µM 81% | [5]; [17] 86% | [5]; at 50.0 µM 76.5% | [15]; at 100.0 µM 78% | [9]; at 50.0 µM 70.8% | [10]; at 100.0 µM 86% | [12]; at 100.0 µM 88% | [13]; [17] 77% | [13]; at 50.0 µM 76.4%
